Experimental data reported in PubChem BioAssay.
Activity calls are given as the source filed them.

Key:
[1] = test system: PRMT1 (protein arginine N-methyltransferase 1); assay: PRMT1 binders on small-molecule microarrays, primary screen, biochemical, small-molecule microarray, 635 nm fluorescence (AID 1088); conditions: small-molecule microarray binding, higher = more signal;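 further: binding of Prmt1 protein to compounds spotted on small-molecule microarray slides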
[2] = yeast growth modulation, basal conditions, primary screen, YJM789 clinical isolate, OD600, 24 h (AID 1089);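 further: growth of clinical yeast isolate S. cerevisiae YJM 789 seeded 1000 cells per well; test concentration not given here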; conditions: S. cerevisiae YJM789 growth, higher = more signal, called active from +8 up or from −8 down
[3] = fission yeast growth modulation, primary screen, strain 972, OD600, 24 h, no modulator (AID 1090);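 further: basal condition with compound alone and no growth modifier present; test concentration not given here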; conditions: S. pombe 972 growth, higher = more signal, called active from +8 up or from −8 down
[4] = S. cerevisiae growth modulation with rapamycin, primary screen, strain BY4716, OD600, 96 h (AID 1091); conditions: higher = more signal, called active from +8 up or from −8 down; further: test concentration not given here
[5] = molecular target: Torsin-1A-interacting protein 2 (Homo sapiens) (UniProt Q8NFQ8); assay: LULL1 binders on small-molecule microarray, primary screen, cell lysate, human LULL1 lysate, 635/667 nm fluorescence (AID 1092); conditions: hLULL1 lysate binding, 635 nm fluorescence, higher = more signal;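 further: probe is lysate of COS7 cells overexpressing human LULL1; score merges per-feature 667 nm fluorescence with signal-to-noise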
Torsin-1A-interacting protein 2 (Homo sapiens), sequence (Q8NFQ8 whole entry, looked up): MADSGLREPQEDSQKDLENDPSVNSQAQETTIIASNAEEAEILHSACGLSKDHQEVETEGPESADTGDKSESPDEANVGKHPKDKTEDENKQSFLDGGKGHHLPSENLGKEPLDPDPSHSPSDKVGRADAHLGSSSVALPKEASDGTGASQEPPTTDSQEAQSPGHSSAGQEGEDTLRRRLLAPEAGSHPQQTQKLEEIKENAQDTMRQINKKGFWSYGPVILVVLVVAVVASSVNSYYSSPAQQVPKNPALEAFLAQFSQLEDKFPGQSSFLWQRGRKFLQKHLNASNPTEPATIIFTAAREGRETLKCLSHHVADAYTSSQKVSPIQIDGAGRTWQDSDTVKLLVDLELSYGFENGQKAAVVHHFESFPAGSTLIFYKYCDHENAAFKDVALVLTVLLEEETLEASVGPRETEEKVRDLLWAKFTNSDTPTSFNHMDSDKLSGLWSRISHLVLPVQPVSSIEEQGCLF

[6] = E. coli growth modulation, two-sided OD650, primary screen, E. coli filamentation project, strain DRC41, 24 h (AID 1093); conditions: OD650, 24 h, higher = more signal, called active from +8 up or from −8 down;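 further: MC1000 strain lacking acrAB efflux and sulA so SOS filamentation is blocked; test concentration not given here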
[7] = small-molecule microarray binders of probe aLefty2, primary screen, biochemical, biotinylated probe, 635/667 nm fluorescence (AID 1094); conditions: higher = more signal;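 further: score merges spot fluorescence near 667 nm with spot signal-to-noise ratio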
[8] = test system: Noggin (protein binding on small-molecule microarray); assay: Noggin binders on small-molecule microarray, primary screen, biochemical, 635/667 nm fluorescence (AID 1095); conditions: 635 nm fluorescence, higher = more signal;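 further: score merges 667 nm feature fluorescence with signal to noise over triplicate slides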
[9] = molecular target: Neurogenic locus notch homolog protein 3 (Homo sapiens) (UniProt Q9UM47); assay: NOTCH3 binders on small-molecule microarray, primary screen, biochemical, 635/667 nm fluorescence (AID 1096); conditions: NOTCH3 binding, 635 nm fluorescence, higher = more signal
Neurogenic locus notch homolog protein 3 (Homo sapiens), sequence (Q9UM47 whole entry, looked up): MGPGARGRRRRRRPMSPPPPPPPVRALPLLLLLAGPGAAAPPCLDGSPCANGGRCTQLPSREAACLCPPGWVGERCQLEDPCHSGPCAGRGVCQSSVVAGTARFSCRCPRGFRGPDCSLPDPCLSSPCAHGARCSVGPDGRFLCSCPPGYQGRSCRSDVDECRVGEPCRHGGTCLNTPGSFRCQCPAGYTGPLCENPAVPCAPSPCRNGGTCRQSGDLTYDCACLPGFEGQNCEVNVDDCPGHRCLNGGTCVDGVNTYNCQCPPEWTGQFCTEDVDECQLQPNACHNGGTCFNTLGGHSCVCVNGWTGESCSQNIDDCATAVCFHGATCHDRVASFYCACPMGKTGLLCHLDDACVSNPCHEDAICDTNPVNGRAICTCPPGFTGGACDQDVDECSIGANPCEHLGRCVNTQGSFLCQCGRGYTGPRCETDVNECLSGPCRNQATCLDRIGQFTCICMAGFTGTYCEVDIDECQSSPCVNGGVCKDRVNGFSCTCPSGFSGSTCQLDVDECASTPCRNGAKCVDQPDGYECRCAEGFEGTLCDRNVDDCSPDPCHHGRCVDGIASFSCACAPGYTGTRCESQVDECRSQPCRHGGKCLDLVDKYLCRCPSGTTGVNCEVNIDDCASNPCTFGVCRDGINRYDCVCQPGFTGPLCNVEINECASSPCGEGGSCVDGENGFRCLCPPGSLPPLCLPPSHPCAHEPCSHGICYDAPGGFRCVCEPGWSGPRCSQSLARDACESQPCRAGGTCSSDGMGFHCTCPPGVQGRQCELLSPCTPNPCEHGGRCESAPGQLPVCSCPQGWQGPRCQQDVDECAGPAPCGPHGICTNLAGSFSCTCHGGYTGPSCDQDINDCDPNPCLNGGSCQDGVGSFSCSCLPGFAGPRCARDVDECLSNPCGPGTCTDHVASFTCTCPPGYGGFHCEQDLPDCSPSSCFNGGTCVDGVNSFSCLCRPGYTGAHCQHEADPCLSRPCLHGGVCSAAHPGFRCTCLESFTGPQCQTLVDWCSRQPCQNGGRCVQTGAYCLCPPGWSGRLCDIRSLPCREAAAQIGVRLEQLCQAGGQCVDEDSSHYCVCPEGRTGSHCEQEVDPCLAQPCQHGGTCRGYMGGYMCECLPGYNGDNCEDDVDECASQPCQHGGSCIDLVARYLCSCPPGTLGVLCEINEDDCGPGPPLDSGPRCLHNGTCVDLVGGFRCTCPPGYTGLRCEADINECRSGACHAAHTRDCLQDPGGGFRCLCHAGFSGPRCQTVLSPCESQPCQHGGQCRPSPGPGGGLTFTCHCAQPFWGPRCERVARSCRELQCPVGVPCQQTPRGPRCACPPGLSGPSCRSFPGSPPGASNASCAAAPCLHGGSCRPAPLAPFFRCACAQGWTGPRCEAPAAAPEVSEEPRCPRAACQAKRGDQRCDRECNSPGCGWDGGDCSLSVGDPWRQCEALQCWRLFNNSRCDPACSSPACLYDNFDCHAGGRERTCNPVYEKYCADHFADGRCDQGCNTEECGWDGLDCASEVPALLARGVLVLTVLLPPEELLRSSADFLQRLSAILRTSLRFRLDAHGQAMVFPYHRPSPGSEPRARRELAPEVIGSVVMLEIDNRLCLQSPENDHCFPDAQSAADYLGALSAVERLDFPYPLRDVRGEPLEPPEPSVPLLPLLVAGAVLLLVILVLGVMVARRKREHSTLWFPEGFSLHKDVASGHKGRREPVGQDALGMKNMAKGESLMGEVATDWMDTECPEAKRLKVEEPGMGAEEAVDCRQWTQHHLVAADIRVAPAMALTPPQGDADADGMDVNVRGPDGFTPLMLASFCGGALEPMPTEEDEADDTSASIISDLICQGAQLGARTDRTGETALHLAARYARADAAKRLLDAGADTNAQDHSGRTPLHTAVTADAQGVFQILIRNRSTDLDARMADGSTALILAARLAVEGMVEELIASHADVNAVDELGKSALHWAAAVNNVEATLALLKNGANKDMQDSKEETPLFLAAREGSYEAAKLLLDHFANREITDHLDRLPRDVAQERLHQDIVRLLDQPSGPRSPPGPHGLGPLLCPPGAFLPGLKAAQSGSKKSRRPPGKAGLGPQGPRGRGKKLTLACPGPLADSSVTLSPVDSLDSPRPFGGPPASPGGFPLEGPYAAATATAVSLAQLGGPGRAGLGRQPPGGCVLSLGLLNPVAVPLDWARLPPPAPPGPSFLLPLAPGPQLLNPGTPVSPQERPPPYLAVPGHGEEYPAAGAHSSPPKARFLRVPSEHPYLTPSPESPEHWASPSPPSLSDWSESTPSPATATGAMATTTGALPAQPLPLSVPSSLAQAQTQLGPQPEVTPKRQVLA

[10] = small-molecule microarray binders of probe aEGFR, primary screen, biochemical, biotinylated probe, 635/667 nm fluorescence (AID 1097); conditions: higher = more signal;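 further: probe is a biotinylated anti-EGFR antibody binding compounds printed on slides; score combines fluorescence near 667 nm and signal to noise of each spot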

| SMILES | composite z-score [1] | z-score [2] | z-score [3] | z-score [4] | composite z-score [5] | z-score [6] | composite z-score [7] | composite z-score [8] | composite z-score [9] | composite z-score [10] |
| --- | --- | --- | --- | --- | --- | --- | --- | --- | --- | --- |
| C=CCC(OC(C)=O)[C@@H]1[C@@H](N(Cc2ccc(-c3cccc(C(F)(F)F)c3)o2)C(=O)c2cccc3ccccc23)c2cc(OCCCO)ccc2N1C(=O)c1ccc(-c2ccccc2)cc1 (stereo not given in full) | -0.496 | 0.0476 (inactive) | 0.0758 (inactive) | -0.0038 (inactive) | -0.94 | -0.993 (inactive) | -0.0785 | 1.06 | -0.358 | -0.099 |
| COC(=O)[C@@]1(Cc2ccccc2)[C@H]2c3cc(C(=O)N(C)C)n(Cc4ccccn4)c3C[C@H]2CN1C(=O)c1ccccc1 | 0.664 | 0.249 (inactive) | 0.87 (inactive) | 0.963 (inactive) | 3.68 | -0.537 (inactive) | 0.506 | -0.793 | 1.11 | 0.309 |
| NC(=O)NCC#Cc1ccc2c(c1)[C@]1(C(=O)N2)[C@H](c2ccc(O)cc2)N2[C@H](c3ccccc3)[C@H](c3ccccc3)OC(=O)[C@H]2[C@@H]1C(N)=O | 0.64 | 0.321 (inactive) | 0.736 (inactive) | 0.183 (inactive) | 1.46 | 0.248 (inactive) | -0.072 | -0.238 | -1.19 | -0.187 |
| [N-]=[N+]=Nc1ccccc1[C@@H]1OC(c2ccc(OCCCO)cc2)=N[C@]1(CCS(=O)(=O)c1ccccc1)C(=O)NCc1ccccc1 | 1.13 | 0.728 (inactive) | -0.111 (inactive) | 0.635 (inactive) | 3.23 | 0.846 (inactive) | 0.813 | 0.326 | 1.12 | 0.203 |
| COc1ccccc1CN1C(=O)c2ccccc2[C@@]2(Cc3ccccc3N(C3CC3)C2=O)[C@@H]1c1ccc(CO)cc1 | 0.0943 | -0.245 (inactive) | -0.384 (inactive) | -2.24 (inactive) | 0.861 | -0.134 (inactive) | -0.0699 | -0.2 | -0.473 | -0.181 |
| CCCC=C(CCC)[C@@H](NS(=O)(=O)c1cccc2cccnc12)c1ccc(C(=O)OC)cc1 | 0.763 | 0.797 (inactive) | -0.271 (inactive) | 0.823 (inactive) | 0.472 | -0.376 (inactive) | 0.679 | 2.03 | 0.542 | 1.35 |
| CC(C)(C)OC(=O)CC[C@@]1(C(=O)N2CCCCC2)N=C(c2ccc(OCCCO)cc2)O[C@@H]1c1ccccc1N=[N+]=[N-] | 1.53 | -0.336 (inactive) | -0.029 (inactive) | -0.183 (inactive) | 3.49 | 1.11 (inactive) | 0.253 | 0.369 | 1.03 | 0.208 |
| CC(=O)NCCCC[C@@H]1NC(=O)[C@@H]2C[C@H](C(=O)NCCCC[N+](C)(C)C)[C@H](c3cccc(OCCO)c3)N2C1=O | -0.598 | 0.408 (inactive) | 0.338 (inactive) | -0.465 (inactive) | -0.0272 | -0.427 (inactive) | 0.127 | 1.94 | 0.801 | -0.162 |
| COc1ccc([Si](C)(C)[C@@H]2[C@@H](CCO)O[C@]3(C(=O)N(Cc4ccc(N5C(=O)c6ccccc6Oc6ccccc65)cc4)c4ccccc43)[C@H]2C)cc1 | 0.106 | 3.36 (inactive) | 0.262 (inactive) | 37.6 (active) | -0.49 | 0.045 (inactive) | -0.0359 | -0.0905 | 0.18 | -0.241 |
| CCOC(=O)C[C@H]1[C@H](OC(=O)c2cc3ccccc3oc2=O)[C@@H](NC(=O)c2ccc3ccccc3n2)c2cc(OCCCO)ccc2N1C(=O)c1ccc2ccccc2n1 | 0.295 | -0.157 (inactive) | 0.291 (inactive) | -0.273 (inactive) | 0.648 | 1.5 (inactive) | -0.0773 | 1.03 | 1.12 | 0.183 |
| O=C1C2C=CC(C(O)c3ccc(Br)cc3)N(Nc3ccccc3)C2C(=O)N1c1ccccc1 (stereo not given) | 0.826 | 0.379 (inactive) | 0.443 (inactive) | 0.84 (inactive) | 2.12 | -1.59 (inactive) | 0.228 | -0.325 | 1.12 | -0.0123 |
| O=C1C2C=CC(C(O)c3cccc4ccccc34)N(Nc3ccccc3)C2C(=O)N1c1ccccc1 (stereo not given) | 1.56 | 0.487 (inactive) | -0.251 (inactive) | -0.0667 (inactive) | 3.16 | -1.07 (inactive) | 0.343 | 0.428 | 1.04 | -0.0271 |
| CCCCCCC#C[Si](O[C@H](c1ccccc1)c1cn(Cc2cccc(Cl)c2)nn1)(C(C)C)C(C)C | 1 | -0.381 (inactive) | 0.403 (inactive) | -0.162 (inactive) | 0.416 | 1.12 (inactive) | -0.0719 | 0.255 | 0.487 | -0.0828 |
| CC(C)C[C@@H]1NC(=O)[C@@H]2C[C@H](C(=O)NCc3ccc(F)cc3)[C@H](c3ccc(O)cc3)N2C1=O | 1.43 | -0.472 (inactive) | -0.352 (inactive) | -0.427 (inactive) | 2.96 | 0.549 (inactive) | 0.0137 | 0.479 | 0.365 | -0.178 |
| CCCCC(CC)C(O)C1C=CC2C(=O)NC(=O)C2N1Nc1ccccn1 (stereo not given) | 1.34 | 0.601 (inactive) | 0.764 (inactive) | 0.722 (inactive) | 2.74 | -0.828 (inactive) | -0.11 | 0.0732 | 1.1 | -0.119 |
| O=C1N(Cc2ccccc2)c2ccccc2[C@H]2OC(c3ccc(OCCCO)cc3)=N[C@@]12CCS(=O)(=O)c1ccccc1 | 1.54 | 1.19 (inactive) | 0.485 (inactive) | 8.14 (active) | 3.36 | -0.81 (inactive) | 0.0137 | 1.75 | 1.08 | -0.0531 |
| C=C(C(=O)CC[C@H](OC(=O)c1cccnc1)c1ccc(OCCO)cc1)C(C)C | 1.55 | 0.366 (inactive) | -1.54 (inactive) | 0.905 (inactive) | 1.76 | -0.388 (inactive) | -0.0961 | 0.986 | 0.717 | -0.0362 |
| O=C1C[C@@](C(=O)O)(c2ccc([N+](=O)[O-])cc2)[C@@H](c2ccc(CO)cc2)N1CC12CC3CC(CC(C3)C1)C2 | 1.54 | 0.629 (inactive) | -2.98 (inactive) | 0.117 (inactive) | 2.3 | 0.91 (inactive) | 0.0446 | 0.257 | 0.857 | 0.06 |
| COCCOC(=O)N1C(=O)[C@@]2(c3cc(C#CCNC(N)=O)ccc31)[C@H](C(N)=O)[C@H]1C(=O)O[C@H](c3ccccc3)[C@H](c3ccccc3)N1[C@@H]2c1ccc(OCCO)cc1 | 1.55 | 0.517 (inactive) | 0.0121 (inactive) | 1.98 (inactive) | 1.53 | -0.27 (inactive) | -0.0054 | 1.23 | 1.07 | -0.0085 |
| C=CCC(OC(C)=O)[C@@H]1[C@@H](N(Cc2ccc(-c3ccccc3)cc2)C(=O)Cc2ccc(OC)cc2)c2cc(OCCCO)ccc2N1C(=O)c1ccc(-c2ccccc2)cc1 (stereo not given in full) | -0.0413 | -0.445 (inactive) | -0.512 (inactive) | -0.542 (inactive) | 0.182 | 1.23 (inactive) | 0.152 | -0.0829 | -0.255 | -0.0488 |
| CC(C)CCC[C@@H](C)[C@H]1CC[C@@]2(C)C3=C(CC[C@]12C)[C@@]1(C)CC[C@H](OC(=O)C(C)(C)C)C(C)(C)C1CC3 (stereo not given in full) | 0.475 | -3.55 (inactive) | -2.59 (inactive) | -2.18 (inactive) | 0.0236 | 0.768 (inactive) | -0.212 | 0.57 | 0.571 | -0.0549 |
| C[N+](C)(C)CCCCCCNC(=O)[C@@H]1C[C@@H]2C(=O)NCC(=O)N2[C@@H]1c1ccc(O)cc1 | 1.53 | 0.302 (inactive) | 0.274 (inactive) | -0.0145 (inactive) | 2.39 | -0.239 (inactive) | -0.0942 | 1.53 | 1.06 | -0.141 |
| COCCOC(=O)N1C(=O)[C@@]2(c3cc(C#CCNC(N)=O)ccc31)[C@H](c1ccc(OCCO)cc1)N1[C@H](c3ccccc3)[C@H](c3ccccc3)OC(=O)[C@H]1[C@@H]2C(=O)N1CCN(c2ncccn2)CC1 | 1.43 | 1.22 (inactive) | 0.423 (inactive) | 4.72 (inactive) | 2.1 | 0.338 (inactive) | 0.456 | 1.35 | 1.1 | -0.0424 |
| O=C1O[C@H](c2ccccc2)[C@H](c2ccccc2)N2[C@H]1[C@@H](C(=O)N1CCN(c3ncccn3)CC1)[C@]1(C(=O)Nc3ccc(C#CCCO)cc31)[C@H]2c1ccc(OCCO)cc1 | 1.54 | 0.987 (inactive) | 1.14 (inactive) | 4.15 (inactive) | 3.13 | 0.132 (inactive) | 0.152 | 1.47 | 1.1 | 0.155 |
| CCC[C@@H]1C[C@@]1(CCC)[C@@H](NC(=O)c1ccco1)c1ccc(Cl)cc1 | -1.25 | 0.349 (inactive) | -0.0896 (inactive) | 0.194 (inactive) | -0.825 | -1.1 (inactive) | -0.149 | -0.174 | -0.625 | -0.165 |
| CCCCC(O)C1C=CC2C(=O)N(Cc3ccccc3)C(=O)C2N1n1cnnc1 (stereo not given) | 0.623 | -0.28 (inactive) | 0.653 (inactive) | -0.335 (inactive) | 2.57 | -0.981 (inactive) | -0.103 | 0.159 | 0.62 | 0.035 |
